{
  "source": "ChEMBL document CHEMBL1961873",
  "about": "“Compounds: GSK PKIS; Assays: Nanosyn kinase panel” (2012)",
  "key": {"[1]": {"target": "Sphingosine kinase 1 (Homo sapiens) (UniProt Q9NYA1)", "sequence (Q9NYA1 whole entry)": "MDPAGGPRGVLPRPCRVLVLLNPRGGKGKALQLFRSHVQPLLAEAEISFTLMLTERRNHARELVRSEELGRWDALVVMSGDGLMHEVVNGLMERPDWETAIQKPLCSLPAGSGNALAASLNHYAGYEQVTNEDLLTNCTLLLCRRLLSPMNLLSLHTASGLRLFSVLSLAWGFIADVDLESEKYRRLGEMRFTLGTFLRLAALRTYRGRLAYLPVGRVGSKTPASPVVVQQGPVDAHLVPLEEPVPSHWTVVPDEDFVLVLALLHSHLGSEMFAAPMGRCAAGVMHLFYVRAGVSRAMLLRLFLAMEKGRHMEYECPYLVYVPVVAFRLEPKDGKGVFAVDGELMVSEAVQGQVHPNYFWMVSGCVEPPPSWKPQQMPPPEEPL", "details": "at 1 µM"}, "[2]": {"target": "T1, Sphingosine kinase 2 (Homo sapiens) (UniProt Q9NRA0)", "T1 sequence (whole entry)": "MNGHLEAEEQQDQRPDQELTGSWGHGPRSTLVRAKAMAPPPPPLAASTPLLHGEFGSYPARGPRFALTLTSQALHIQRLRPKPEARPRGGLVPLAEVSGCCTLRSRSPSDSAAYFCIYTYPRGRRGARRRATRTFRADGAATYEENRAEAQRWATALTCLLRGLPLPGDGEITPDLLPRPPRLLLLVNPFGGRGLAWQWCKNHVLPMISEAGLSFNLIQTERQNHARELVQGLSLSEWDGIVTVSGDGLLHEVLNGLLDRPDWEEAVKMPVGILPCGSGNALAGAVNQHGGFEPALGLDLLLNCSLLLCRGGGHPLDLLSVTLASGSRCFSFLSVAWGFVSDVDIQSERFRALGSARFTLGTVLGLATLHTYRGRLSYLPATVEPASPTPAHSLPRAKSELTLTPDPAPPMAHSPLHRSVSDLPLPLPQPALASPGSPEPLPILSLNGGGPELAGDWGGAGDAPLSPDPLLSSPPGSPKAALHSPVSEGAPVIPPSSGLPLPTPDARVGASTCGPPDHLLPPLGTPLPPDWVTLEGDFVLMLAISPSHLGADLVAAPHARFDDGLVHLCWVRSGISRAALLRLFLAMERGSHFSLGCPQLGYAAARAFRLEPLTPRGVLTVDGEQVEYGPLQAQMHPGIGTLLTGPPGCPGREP", "details": "at 0.1 µM"}, "[3]": {"target": "T1, Sphingosine kinase 2 (Homo sapiens)", "details": "at 1 µM"}, "[4]": {"target": "Casein kinase II subunit alpha (Homo sapiens) (UniProt P68400)", "sequence (P68400 whole entry, looked up)": "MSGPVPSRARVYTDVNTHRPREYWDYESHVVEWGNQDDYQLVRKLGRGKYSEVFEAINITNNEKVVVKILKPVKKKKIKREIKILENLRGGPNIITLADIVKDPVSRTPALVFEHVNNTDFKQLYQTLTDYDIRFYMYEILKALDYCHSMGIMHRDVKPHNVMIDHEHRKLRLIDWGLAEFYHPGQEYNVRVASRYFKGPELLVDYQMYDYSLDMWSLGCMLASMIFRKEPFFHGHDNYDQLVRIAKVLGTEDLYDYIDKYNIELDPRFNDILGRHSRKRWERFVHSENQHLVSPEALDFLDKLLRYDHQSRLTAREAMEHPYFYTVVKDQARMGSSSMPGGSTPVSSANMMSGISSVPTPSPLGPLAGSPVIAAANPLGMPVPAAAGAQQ", "details": "at 0.1 µM"}, "[5]": {"target": "Casein kinase II subunit alpha (Homo sapiens) (UniProt P68400)", "details": "at 1 µM"}, "[6]": {"target": "T2, Inhibitor of nuclear factor kappa-B kinase subunit alpha (Homo sapiens) (UniProt O15111)", "T2 sequence (whole entry)": "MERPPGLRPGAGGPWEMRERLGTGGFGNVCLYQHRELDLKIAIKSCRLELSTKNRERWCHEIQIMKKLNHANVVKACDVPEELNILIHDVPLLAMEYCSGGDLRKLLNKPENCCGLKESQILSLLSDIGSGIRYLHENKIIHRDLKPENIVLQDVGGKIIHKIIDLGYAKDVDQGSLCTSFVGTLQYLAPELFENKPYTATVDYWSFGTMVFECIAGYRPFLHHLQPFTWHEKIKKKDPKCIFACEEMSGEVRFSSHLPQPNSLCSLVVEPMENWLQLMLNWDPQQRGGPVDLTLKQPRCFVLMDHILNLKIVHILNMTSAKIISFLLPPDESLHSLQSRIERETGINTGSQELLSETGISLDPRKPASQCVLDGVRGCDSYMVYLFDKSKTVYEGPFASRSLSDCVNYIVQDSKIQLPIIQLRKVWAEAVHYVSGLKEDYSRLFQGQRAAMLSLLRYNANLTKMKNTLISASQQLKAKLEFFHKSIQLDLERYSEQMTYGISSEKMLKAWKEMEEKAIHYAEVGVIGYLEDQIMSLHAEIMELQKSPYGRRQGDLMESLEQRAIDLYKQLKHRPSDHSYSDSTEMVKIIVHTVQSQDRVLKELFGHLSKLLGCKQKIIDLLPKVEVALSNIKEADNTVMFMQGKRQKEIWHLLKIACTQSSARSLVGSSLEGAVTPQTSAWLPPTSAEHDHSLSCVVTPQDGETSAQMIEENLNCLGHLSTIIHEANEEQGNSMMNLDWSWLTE", "details": "at 0.1 µM"}, "[7]": {"target": "T2, Inhibitor of nuclear factor kappa-B kinase subunit alpha (Homo sapiens)", "details": "at 1 µM"}, "[8]": {"target": "T3, Inhibitor of nuclear factor kappa-B kinase subunit beta (Homo sapiens) (UniProt O14920)", "T3 sequence (whole entry)": "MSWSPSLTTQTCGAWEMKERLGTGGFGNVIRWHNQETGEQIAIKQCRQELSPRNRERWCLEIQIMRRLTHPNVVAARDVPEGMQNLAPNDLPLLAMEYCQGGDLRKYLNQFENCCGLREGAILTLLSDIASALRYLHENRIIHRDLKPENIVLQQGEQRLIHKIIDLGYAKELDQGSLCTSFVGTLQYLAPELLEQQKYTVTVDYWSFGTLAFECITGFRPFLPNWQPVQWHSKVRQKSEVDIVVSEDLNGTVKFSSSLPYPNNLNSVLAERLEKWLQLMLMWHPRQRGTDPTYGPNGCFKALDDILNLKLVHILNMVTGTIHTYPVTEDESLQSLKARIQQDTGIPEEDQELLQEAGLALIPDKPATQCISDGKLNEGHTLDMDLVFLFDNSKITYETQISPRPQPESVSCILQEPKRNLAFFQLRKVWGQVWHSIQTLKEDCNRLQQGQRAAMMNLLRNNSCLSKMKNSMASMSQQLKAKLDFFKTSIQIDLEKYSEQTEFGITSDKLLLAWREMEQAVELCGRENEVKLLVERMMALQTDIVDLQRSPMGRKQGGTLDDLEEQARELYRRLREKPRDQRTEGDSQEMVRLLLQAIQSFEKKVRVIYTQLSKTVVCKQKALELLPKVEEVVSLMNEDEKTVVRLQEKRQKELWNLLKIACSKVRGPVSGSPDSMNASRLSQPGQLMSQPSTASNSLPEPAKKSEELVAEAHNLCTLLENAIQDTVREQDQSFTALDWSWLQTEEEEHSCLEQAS", "details": "at 0.1 µM"}, "[9]": {"target": "T3, Inhibitor of nuclear factor kappa-B kinase subunit beta (Homo sapiens)", "details": "at 1 µM"}, "[10]": {"target": "T4, Inhibitor of nuclear factor kappa-B kinase subunit epsilon (Homo sapiens) (UniProt Q14164)", "T4 sequence (whole entry)": "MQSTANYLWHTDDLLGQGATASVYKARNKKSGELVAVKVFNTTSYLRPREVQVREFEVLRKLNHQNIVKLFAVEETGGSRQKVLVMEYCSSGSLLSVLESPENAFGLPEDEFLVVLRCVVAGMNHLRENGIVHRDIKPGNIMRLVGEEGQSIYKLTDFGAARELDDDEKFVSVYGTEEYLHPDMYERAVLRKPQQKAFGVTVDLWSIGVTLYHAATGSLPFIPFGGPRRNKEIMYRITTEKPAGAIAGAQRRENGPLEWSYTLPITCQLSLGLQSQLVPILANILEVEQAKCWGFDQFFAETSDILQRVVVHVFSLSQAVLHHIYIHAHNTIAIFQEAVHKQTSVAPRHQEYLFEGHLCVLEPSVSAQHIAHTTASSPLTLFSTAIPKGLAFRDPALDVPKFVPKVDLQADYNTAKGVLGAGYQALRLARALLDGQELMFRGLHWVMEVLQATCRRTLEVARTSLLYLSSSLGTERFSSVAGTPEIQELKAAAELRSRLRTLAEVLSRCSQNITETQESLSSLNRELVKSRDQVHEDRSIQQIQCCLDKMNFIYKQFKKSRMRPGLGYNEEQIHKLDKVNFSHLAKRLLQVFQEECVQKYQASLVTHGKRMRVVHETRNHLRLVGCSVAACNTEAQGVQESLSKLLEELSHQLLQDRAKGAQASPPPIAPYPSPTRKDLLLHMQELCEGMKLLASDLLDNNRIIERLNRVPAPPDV", "details": "at 0.1 µM"}},
  "data": [
    {"smiles": "O=C1NC(=O)C(c2ccccc2Cl)=C1Nc1cccc(O)c1", "values": [
      {"measurement": "inhibition", "setting": "[1]", "value": -1.02, "unit": "%"},
      {"measurement": "inhibition", "setting": "[2]", "value": 0.69, "unit": "%"},
      {"measurement": "inhibition", "setting": "[3]", "value": -0.36, "unit": "%"},
      {"measurement": "inhibition", "setting": "[4]", "value": 0.98, "unit": "%"},
      {"measurement": "inhibition", "setting": "[5]", "value": 0.1, "unit": "%"},
      {"measurement": "inhibition", "setting": "[6]", "value": 3.36, "unit": "%"},
      {"measurement": "inhibition", "setting": "[7]", "value": 1.21, "unit": "%"},
      {"measurement": "inhibition", "setting": "[8]", "value": 3.78, "unit": "%"},
      {"measurement": "inhibition", "setting": "[9]", "value": 3.39, "unit": "%"},
      {"measurement": "inhibition", "setting": "[10]", "value": 1.96, "unit": "%"}
    ]}
  ]
}
